An excerpt weighted towards active compounds, which were near 4.1% of everything screened.
DAX1 inh-1 = inhibitors of human orphan nuclear receptor DAX1 (NR0B1). HEK293 Gal4-DAX1 luciferase reporter, luminescence. inhibition, % at 6.75 µM. 0.99% of 340,000 active. AID 504766;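 active means inhibition above the mean over all tested compounds plus 3 SD, cut at about 4.2% in these data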;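 further: inhibition shows as a rise in luminescence from relieved DAX1 repression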
hcDAF12 agonist = H. contortus DAF-12 activation, primary screen; HEK293 hcDAF-12 lit1-tk-luc reporter, luminescence; 0% DMSO, 100% Δ7-dafachronic acid; activation, % at 6.8 µM; 1.4% of 370,000 active;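 active means activation above the mean of all tested compounds plus 3 SD, cut at about 5.5% in these data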
ssDAF12 agonist = activates DAF-12 receptor from parasite S. stercoralis; HEK293 ssDAF-12/GRIP1 lit1-tk-luc reporter, luminescence; % of 3 µM dafachronic acid response; activation, % at 6.8 µM; 1% of 370,000 active; AID 652126;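 active means activation above the mean over all tested compounds plus 3 SD, cut at about 0.9% in these data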
hgDAF-12 ag = activates the H. glycines DAF-12 receptor ligand-binding domain; HEK293 GAL4-hgDAF12 UAS-luciferase reporter, agonist luminescence; normalized to butyrate control; activation, % at 6.8 µM; 1.8% of 370,000 active;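 active means activation above a cutoff set at the mean of all screened compounds plus 3 SD, cut at about 10% in these data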
DAX1 inh-2 = DAX1 (NR0B1) inhibition, primary screen; HEK293T StAR-luciferase reporter, SF-1/DAX-1 repression relief; inhibition, % at 6.8 µM; 1.1% of 370,000 active;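 active means inhibition above the mean over all tested compounds plus 3 SD, cut at about 3.6% in these data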;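 further: higher inhibition means more luminescence from relief of DAX-1 repression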
hgDAF12 ag = hgDAF-12 agonism, confirmation assay; shares compounds with hgDAF-12 ag; HEK293 GAL4-hgDAF12 luciferase reporter, agonist mode; percent of butyrate response; activation, % at 6.8 µM; 80% of 3,300 active;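 active means mean activation over triplicate wells above the hit cutoff derived from the earlier primary screen, cut at about 11% in these data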
LXRb DAF12 ctr = activates human LXR-beta, counter-screen for DAF-12 agonists. HEK293 Gal4-LXR luciferase reporter, 24 h. 3,300 tested, under 10 active. AID 743051. activation, % at 6.8 µM. shares compounds with hgDAF-12 ag;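 active means mean activation of the triplicate above a set limit carried over from the primary screen, none filed active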
Target sequence (P55055 whole entry, looked up, the tested form may be a part): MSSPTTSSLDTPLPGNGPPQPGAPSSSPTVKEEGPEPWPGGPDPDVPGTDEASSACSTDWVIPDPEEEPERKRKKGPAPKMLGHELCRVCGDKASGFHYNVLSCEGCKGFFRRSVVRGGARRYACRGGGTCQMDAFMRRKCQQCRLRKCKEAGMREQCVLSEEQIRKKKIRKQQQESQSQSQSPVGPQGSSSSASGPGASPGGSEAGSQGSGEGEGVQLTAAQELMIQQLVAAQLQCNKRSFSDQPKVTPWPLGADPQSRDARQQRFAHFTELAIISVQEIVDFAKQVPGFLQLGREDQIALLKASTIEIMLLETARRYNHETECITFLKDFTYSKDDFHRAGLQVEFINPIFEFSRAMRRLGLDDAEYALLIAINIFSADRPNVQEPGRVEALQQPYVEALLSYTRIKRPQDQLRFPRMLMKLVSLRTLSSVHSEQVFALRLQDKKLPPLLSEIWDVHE
Hits are given with their value; i = inactive; nt = no result given.

SMILES | DAX1 inh-1 | hcDAF12 agonist | ssDAF12 agonist | hgDAF-12 ag | DAX1 inh-2 | hgDAF12 ag | LXRb DAF12 ctr
CCC(=O)Nc1ccc2c(c1)OCCO2 | i | i | i | i | i | nt | nt
CN(C)CCNc1ncnc2c1ncn2[C@H]1CN(Cc2cccnc2)C[C@@H](CO)O1 | nt | i | i | 24 | i | i | i
Cc1nn2c(-c3ccccc3)nnc2c2ccccc12 | i | i | i | i | i | nt | nt
O=[N+]([O-])c1ccc(COn2nnc3ccccc32)cc1 | i | i | i | i | i | nt | nt
Cc1cc(NC(=O)CSc2nc(C(C)C)nc3ccccc23)no1 | i | i | i | i | i | nt | nt
S=C(NCCc1cccc(Cl)c1)NC1CCCCC1 | i | i | i | 13.9 | i | 11.1 | i
C/C(=N\Nc1nccnc1Cl)c1ccc(O)cc1 | i | 6.5 | i | 16 | i | 11 | i
COCCn1c(C)cc(C(=O)Cn2nc(C(=O)O)c3ccccc3c2=O)c1C | i | i | i | 14 | i | 12 | i
O=S1(=O)c2c(cccc2N2CCC[C@H]2CO)OCCCN1C1CC1 | nt | i | i | i | i | nt | nt
O=c1c2cc(Cl)ccc2[nH]c(=S)n1Cc1ccco1 | i | i | i | i | i | nt | nt
CC(C)CCNC(=O)C1CCN(c2cncnc2)CC1 | nt | i | i | i | i | nt | nt
COC(=O)C[C@@H]1CC[C@H]2[C@H](COc3ccc(NC(=O)c4cccc(C(F)(F)F)c4)cc3C(=O)N2C)O1 | nt | i | i | i | i | nt | nt
Cc1ccccc1C(=O)Nc1cccc(NC(=O)c2ccccc2[N+](=O)[O-])c1 | i | i | i | i | i | nt | nt
O=C(Nc1cccc(O)c1)c1cc(-c2cccs2)on1 | i | i | i | 15 | i | 21 | i
Nc1ncnc(N)c1NC(=O)c1ccccc1 | nt | i | i | i | i | nt | nt
COc1ccccc1C(=O)n1ccc2ccc(-c3ccc4ccn(Cc5ccc(C#N)cc5)c4c3)cc21 | nt | i | i | i | i | nt | nt
COc1ccc(Cn2cc(CN3[C@H](C)COc4cc(Br)ccc4S3(=O)=O)nn2)cc1 | nt | i | i | i | i | nt | nt
CS(=O)(=O)N[C@@H]1C[C@@H]2O[C@@H](CO)CC[C@@H]2O[C@@H]1CCc1ccc(-c2ccccc2F)cc1 | nt | i | i | i | i | nt | nt
Cc1csc(SCc2nnc(-c3ccc(Cl)cc3)o2)n1 | i | i | i | i | i | nt | nt
O=C(OCc1cn(Cc2cc(F)ccc2F)nn1)N1CCOCC1 | nt | i | i | i | i | nt | nt
C(=C\c1nc(-c2cccnc2)no1)/c1ccccc1 | i | i | 1.0 | 13.3 | i | 12.4 | i
COc1ccc(OC)c(C=C2CCc3ccccc3C2=O)c1 | nt | i | i | 14.1 | i | i | i
COC(=O)c1cc(-c2ccc(F)c(Cl)c2)c(=O)n2c1CCC2 | nt | i | i | i | i | nt | nt
COCCNC(=O)c1cc(-c2cccs2)on1 | i | i | i | 37 | i | 28 | i
CCN(Cc1ccccc1)c1ccc(N=Nc2nn(C)c(C)c2[N+](=O)[O-])cc1 | i | i | i | i | i | nt | nt
SMILES | DAX1 inh-1 | hcDAF12 agonist | ssDAF12 agonist | hgDAF-12 ag | DAX1 inh-2 | hgDAF12 ag | LXRb DAF12 ctr
O=C(N/N=C/C(Cl)=C/c1ccccc1)c1ccco1 | i | i | i | 22.2 | 4.0 | 12.0 | i
Cc1nnc(NC(=O)c2sc3ccccc3c2Cl)s1 | i | i | i | 16 | i | 11 | i
Cc1ccc(Nc2nc(C)cs2)cc1 | i | i | i | 16 | i | 14 | i
NNC(=O)c1csc(COc2cc(Cl)cc(Cl)c2)n1 | nt | i | i | i | i | nt | nt
CCC(=O)Nc1nc(-c2ccc3c(c2)OCCO3)cs1 | i | i | i | 19 | i | 16 | i
Cc1ccc(NC(=O)Nc2cccc(F)c2)nc1 | 4.8 | i | i | 13 | i | 14 | i
O=S1(=O)c2ccc(N3CCC[C@@H]3CO)cc2O[C@@H]2CCN1C2 | nt | i | i | i | i | nt | nt
O=C(CSc1nnc(-c2ccc(O)cc2)o1)Nc1ccccc1 | i | i | i | 16 | i | 14 | i
CN(C(=O)c1cccc(COc2ccc(Cl)cc2Cl)c1)c1ccccc1 | i | i | i | 13 | i | 13 | i
CCCc1nc2c(C)cc(Br)cn2c1Cc1cccc(Cl)c1 | nt | i | i | i | i | nt | nt
CCOC(=O)c1sc(Nc2nc3c(F)cccc3s2)cc1C | i | i | i | 16 | i | 13 | i
O=C(N/N=C/c1ccc(Br)o1)c1ccc2c(c1)OCCO2 | i | i | i | 16.2 | i | 10.6 | i
CCOC(=O)[C@]12CCCC=C1N(CCCOC)C(=O)[C@@H]2CC(=O)NCC1CCCCC1 | nt | i | i | i | i | nt | nt
O=C1NC(Cc2cnc[nH]2)C(=O)N2CCCC12 (stereo not given) | nt | i | i | i | i | nt | nt
O=C(NC(=S)Nc1cccc([N+](=O)[O-])c1)c1ccccc1 | nt | i | i | i | i | nt | nt
COCCCn1cc(CN2CC(N3CCN(CCN(C)C)CC3)CS2(=O)=O)nn1 (stereo not given) | nt | i | i | i | i | nt | nt
CC1=CC(c2ccc(Cl)cc2)n2nc(NC(=O)c3ccccc3)nc2N1 (stereo not given) | i | i | i | i | i | nt | nt
COc1ccccc1C1=NOC(CN2C(=O)c3ccccc3S2(=O)=O)C1 (stereo not given) | i | i | i | i | i | nt | nt
Cc1ccc(C(=O)/C=C/c2ccc3c(c2)OCCO3)c(O)c1 | i | i | i | 14 | i | i | i
CN1CCC(=NNC(=O)C(=O)Nc2ccccc2F)CC1 | i | i | i | 24 | i | i | i
O=C(Cc1ccc(NC(=O)C2CCN(C(=O)C3CCCC3)CC2)cc1)Nc1cccc(C(=O)N2CCCC2)c1 | nt | i | i | i | i | nt | nt
O=C(CCCCCN1C(=O)C2C3C=CC(C3)C2C1=O)Nc1cc(F)cc(F)c1 (stereo not given) | nt | i | i | i | i | nt | nt
O=C(NCc1cccs1)c1cc(-c2cccs2)on1 | i | i | i | 15 | i | 15 | i
O=C(Nc1ccc(Br)cc1)N1CCCC(O)C1 (stereo not given) | i | i | i | i | i | nt | nt
O=C(Cc1ccccc1F)Nc1ccc(SC(F)F)cc1 | i | i | i | 17 | i | 14 | i
Oc1ccccc1/C=N/n1c2ccccc2c2ccccc21 | i | i | i | i | i | nt | nt
N#Cc1cccc(NC(=O)CSc2nnc(-c3n[nH]c4ccccc34)o2)c1 | i | i | i | 15 | i | i | i
Cc1ccc(C(=O)Nc2ccc3c(c2)CCC3)o1 | i | i | i | 16 | i | 22 | i
Nc1ccc(N=Nc2ccccc2)c(N)n1 | i | i | i | 16 | 4.1 | 13 | i
O=C(CNc1ccc2ccccc2c1)N/N=C/c1ccc(C(=O)O)cc1 | i | i | i | i | i | nt | nt
